# Assay results: the supplement of paper PMC10646978
# ± gives the standard deviation.
# Key:
# Conditions in all cases: modulator concentration 10 µM
# [1] = system: RAW-Dual (murine macrophage reporter line); assay: NF-kB reporter (SEAP) activity fold change vs agonist alone; higher = enhanced NF-kB activity
# Procedure, shortened: (§1)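 RAW-Dual murine macrophage reporter cells were plated at 50 000 per well in 384-well plates, pin-transferred compound to 10 μM final, and pre-incubated for 1 hour at 37 °C before a PRR agonist was added and the cells incubated overnight. NF-κB activity was read from supernatant SEAP with QUANTI-Blue at 620 nm absorbance, and IRF activity from Lucia luciferase with QUANTI-Luc by luminescence. Each signal was expressed as fold change by dividing by the mean agonist-only control on the same plate. Two replicate plates were averaged, with errors obtained by propagation.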
# [2] = system: RAW-Dual (murine macrophage reporter line); assay: IRF reporter (Lucia luciferase) activity fold change vs agonist alone; higher = enhanced IRF activity
# Procedure, shortened: as §1
# [3] = system: RAW-Dual (murine macrophage reporter line); assay: viability score (confluency relative to resting cells, overnight) (fraction); higher = more viable, active = viable (0.7 or more)
# Procedure, shortened: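 RAW-Dual macrophages in 384-well plates were treated overnight with compound at 10 μM final. IncuCyte imaging recorded confluency, and IncuCyte software built two confluency masks across every imaged well. The viability score expresses confluency relative to resting cells and was judged against a cutoff, which a compound met only if both masks exceeded 70% of resting cells.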
# [4] = agonist: CpG ODN 1826 0.5 ug/mL
SMILES,"NF-kB reporter [1, 4]",NF-kB reporter ([1]; agonist: LPS 0.1 ug/mL),NF-kB reporter ([1]; agonist: MPLA […]),IRF reporter ([2]; agonist: 3'3'-cGAMP 10 ug/mL),IRF reporter ([2]; agonist: LPS 0.1 ug/mL),IRF reporter ([2]; agonist: MPLA […]),viability score [3]
NC(=O)c1ccc(N2CCOCC2)c([N+](=O)[O-])c1,1.04 ± 0.087,1 ± 0.089,0.935 ± 0.026,0.984 ± 0.067,1.02 ± 0.05,1.01 ± 0.1,0.993 (active)
O=C(CSC1CCCCC1)Nc1ccc(Br)cc1,1 ± 0.33,0.949 ± 0.07,1.1 ± 0.07,0.671 ± 0.022,1.06 ± 0.12,1.12 ± 0.14,0.962 (active)
COc1cc(C=C2SC(=S)NC2=O)ccc1OCCC(C)C,0.847 ± 0.074,0.969 ± 0.049,1.09 ± 0.11,1.03 ± 0.047,1.43 ± 0.12,1.61 ± 0.2,1 (active)
CC1=C(C(=O)OCCN(Cc2ccccc2)c2ccccc2)C(c2cccc([N+](=O)[O-])c2)C(P2(=O)OCC(C)(C)CO2)=C(C)N1 (stereo not given),0.86 ± 0.2,0.475 ± 0.024,0.543 ± 0.034,0.555 ± 0.028,0.917 ± 0.15,0.736 ± 0.074,1 (active)
O=C(NC(=S)Nc1cccc([N+](=O)[O-])c1)c1cccc(I)c1,0.944 ± 0.1,1.08 ± 0.072,0.985 ± 0.044,0.794 ± 0.1,1.09 ± 0.14,1.02 ± 0.17,1 (active)
NS(=O)(=O)c1ccc(F)cc1,0.947 ± 0.076,1.04 ± 0.076,0.997 ± 0.11,0.977 ± 0.031,1.24 ± 0.2,1.23 ± 0.17,1.02 (active)
CC1CC(=O)C2=C(C1)OC(N)=C(C#N)C2c1ccc(Br)cc1 (stereo not given),0.847 ± 0.088,0.91 ± 0.17,1 ± 0.056,0.782 ± 0.096,0.904 ± 0.04,0.731 ± 0.12,0.994 (active)
CCOc1ccc2nc(SC3CC(=O)N(c4cccc(Cl)c4)C3=O)sc2c1 (stereo not given),0.954 ± 0.091,1.04 ± 0.058,0.785 ± 0.047,0.778 ± 0.046,1.11 ± 0.079,1.04 ± 0.16,1.01 (active)
O=C(O)/C=C/c1ccc(Cn2ccnc2)cc1,0.812 ± 0.079,0.873 ± 0.05,1.07 ± 0.093,1.02 ± 0.062,1.16 ± 0.067,1.13 ± 0.12,1.01 (active)
CCCCC1(C)OC(=O)C(=Cc2ccc(OC)c([N+](=O)[O-])c2)C(=O)O1 (stereo not given),0.994 ± 0.17,1.07 ± 0.11,0.951 ± 0.086,0.966 ± 0.038,1.16 ± 0.13,1.25 ± 0.15,1 (active)
CCCC1=NN2C(=N)C(=Cc3ccc(OCc4ccc(F)cc4)c(OCC)c3)C(=O)N=C2S1,0.992 ± 0.1,1.03 ± 0.057,0.97 ± 0.084,0.965 ± 0.04,1.59 ± 0.17,1.19 ± 0.073,1.01 (active)
CC(C)Oc1cccc(C(=O)NC(=S)N2CCN(c3ccc([N+](=O)[O-])cc3)CC2)c1,0.83 ± 0.064,0.943 ± 0.053,1.09 ± 0.1,0.829 ± 0.038,1.19 ± 0.089,1.34 ± 0.15,1.02 (active)
CCC[C@@H]1C[C@@H](C(=O)N[C@@H]([C@H]2O[C@H](SC)[C@H](OP(=O)(O)O)[C@@H](O)[C@H]2O)[C@H](C)Cl)N(C)C1,0.953 ± 0.08,0.954 ± 0.059,0.952 ± 0.043,0.972 ± 0.073,1.01 ± 0.09,1.15 ± 0.092,1 (active)
CNC(C)CCC=C(C)C.CNC(C)CCC=C(C)C (stereo not given) [Prestw-1023],1.07 ± 0.082,0.976 ± 0.12,1.01 ± 0.16,1 ± 0.047,1.17 ± 0.16,1.23 ± 0.28,1.04 (active)
COc1ccccc1-c1cc(-c2ccccc2)nc(SCC(=O)c2cc3ccccc3oc2=O)c1C#N,0.981 ± 0.058,1.02 ± 0.066,0.966 ± 0.061,0.879 ± 0.034,1.45 ± 0.16,1.07 ± 0.1,1 (active)
CC(Oc1cccc(Cl)c1)C(=O)Nc1nncs1 (stereo not given),0.999 ± 0.082,0.972 ± 0.054,0.967 ± 0.058,0.947 ± 0.023,1.28 ± 0.18,1.05 ± 0.2,1.01 (active)
CCN1CC(CCN2CCOCC2)C(c2ccccc2)(c2ccccc2)C1=O.Cl.O (stereo not given),1 ± 0.15,1.19 ± 0.24,1.79 ± 0.72,0.919 ± 0.028,1.37 ± 0.43,1.03 ± 0.083,1 (active)
O=[N+]([O-])c1ccc(Cl)c(C=Nc2cccc3c(N=Cc4cc([N+](=O)[O-])ccc4Cl)cccc23)c1,0.841 ± 0.047,1.07 ± 0.078,0.988 ± 0.086,0.816 ± 0.05,1.56 ± 0.1,1.26 ± 0.13,1 (active)

SMILES,"NF-kB reporter [1, 4]",NF-kB reporter ([1]; agonist: LPS 0.1 ug/mL),NF-kB reporter ([1]; agonist: MPLA […]),IRF reporter ([2]; agonist: 3'3'-cGAMP 10 ug/mL),IRF reporter ([2]; agonist: LPS 0.1 ug/mL),IRF reporter ([2]; agonist: MPLA […]),viability score [3]
COCCN(CCOC)C(=O)Cc1csc2nc(-c3ccc(F)cc3)cn12,1.1 ± 0.27,0.966 ± 0.084,0.949 ± 0.067,0.947 ± 0.064,1.09 ± 0.15,1.31 ± 0.24,0.653 (inactive)
Cc1ccc(S(=O)(=O)Nc2c3ccccc3c(O)c3c4c(oc23)CC(C)(C)CC4=O)cc1,0.938 ± 0.075,1.04 ± 0.067,0.935 ± 0.058,0.842 ± 0.05,1.29 ± 0.14,1.02 ± 0.16,1.01 (active)
Cc1ccc(-n2nc(C(C)(C)C)cc2NC(=O)NCc2cc(F)ccc2Oc2ccc3c(cnn3CCO)c2)cc1,0.878 ± 0.046,0.942 ± 0.15,0.964 ± 0.056,1.06 ± 0.058,1.19 ± 0.22,1.24 ± 0.44,1.01 (active)
CC1=C(C(=O)OC2CCCCC2)C(c2ccc(N(C)C)cc2)C2=C(CC(C)(C)CC2=O)N1 (stereo not given),0.767 ± 0.12,0.697 ± 0.08,1.16 ± 0.1,0.843 ± 0.083,0.943 ± 0.071,1.04 ± 0.22,1 (active)
Oc1ccc(Nc2nc(Nc3ccc(O)cc3)nc(N3CCOCC3)n2)cc1,0.559 ± 0.13,2.28 ± 0.18,4.45 ± 0.34,0.383 ± 0.016,2.4 ± 0.25,4.43 ± 1.1,0.757 (active)
Cc1ccc(CC(=O)N2CCNC(=O)C2(C)C)cc1C,1.08 ± 0.11,1.07 ± 0.1,0.989 ± 0.031,0.865 ± 0.042,0.941 ± 0.044,0.87 ± 0.085,0.999 (active)
COC(=O)c1ccccc1NC(=O)CCc1ccc(Oc2cc([N+](=O)[O-])cc([N+](=O)[O-])c2)cc1,1.22 ± 0.11,1.08 ± 0.079,1.13 ± 0.072,0.431 ± 0.054,1.03 ± 0.17,0.766 ± 0.17,1.01 (active)
COC(=O)C1=C(C)N(c2ccc(Br)cc2)C(=O)C1=Cc1ccc(O)cc1,1.12 ± 0.088,0.956 ± 0.1,0.93 ± 0.057,0.468 ± 0.035,1.31 ± 0.16,1.05 ± 0.065,1.01 (active)
c1ccc(-n2nnnc2Sc2ncnc3sc4c(c23)CCCC4)cc1,0.74 ± 0.043,0.481 ± 0.088,0.442 ± 0.027,0.0638 ± 0.0026,0.349 ± 0.095,0.835 ± 0.14,0.994 (active)
C=CCn1c(-c2ccc(OC)cc2)cnc1SCC(=O)N1CCc2ccccc21,0.967 ± 0.12,1.06 ± 0.09,1.09 ± 0.18,0.927 ± 0.1,1.03 ± 0.062,0.962 ± 0.11,1 (active)
CC(NCCc1c[nH]c2ccccc12)=C1C(=O)c2ccccc2C1=O,0.972 ± 0.081,0.979 ± 0.11,1.15 ± 0.05,0.425 ± 0.027,0.989 ± 0.033,1.28 ± 0.11,0.991 (active)
COc1ccc(NC(=O)c2ccc(C(=N)N(C)C)cc2)c(C(=O)Nc2ccc(Cl)cn2)c1,0.892 ± 0.33,1.18 ± 0.061,1.1 ± 0.11,0.837 ± 0.043,1.05 ± 0.13,1.22 ± 0.26,0.994 (active)
O=C1CSC(=S)N1c1ccc(Cl)cc1,0.606 ± 0.049,0.665 ± 0.077,0.854 ± 0.059,0.389 ± 0.059,0.673 ± 0.03,0.869 ± 0.11,0.988 (active)
N=C(N)NCCN1CCCCCCC1.O=S(=O)(O)O,1.25 ± 0.3,1.11 ± 0.088,1.24 ± 0.26,0.929 ± 0.032,1.27 ± 0.14,1.24 ± 0.12,0.993 (active)
Cl.N=C(N)NC(=O)c1nc(Cl)c(N)nc1N,1.2 ± 0.18,1.15 ± 0.22,0.891 ± 0.063,0.984 ± 0.03,1.4 ± 0.25,1.3 ± 0.12,0.988 (active)
COC(C)(CNC(=O)CSc1ccc(F)cc1)c1cccc(Cl)c1 (stereo not given),1.11 ± 0.4,1.07 ± 0.11,1.01 ± 0.074,0.973 ± 0.082,0.992 ± 0.13,1.12 ± 0.32,0.987 (active)
Cn1c(=O)[nH]c(=O)c2c1nc(N1CCCCC1)n2CCC#N,1.1 ± 0.07,1.09 ± 0.07,0.952 ± 0.071,0.945 ± 0.033,1.33 ± 0.093,1.1 ± 0.16,1 (active)
